Mtb BioA inh: blocks M. tuberculosis BioA enzyme activity. inhibition, % at 9.99 µM. AID 602481. 360,000 compounds, 0.096% hits. purified M. tuberculosis BioA enzyme, plate reader; in the data active = inhibition above about 40%
FadD28 FP inh: blocks FadD28 binding to the bisubstrate probe; fluorescence polarization; inhibition, % at 12.5 µM; 360,000 compounds, 0.22% hits; AID 588549; in the data active = inhibition above about 8.5%, passing the limit was not always enough
Rv3671c inh: inhibits the M. tuberculosis serine protease Rv3671c; P9WHR9; inhibition, % at 5.96 µM; 320,000 compounds, 0.048% hits; AID 2606; in the data active = inhibition above about 38%;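 also: extracellular domain of Rv3671c used as enzyme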
FBA Mtb inh: inhibits M. tuberculosis FBA enzyme. AID 588726. 360,000 compounds, 2.3% hits. purified M. tuberculosis FBA, fluorescence read-out. inhibition, % at 1 µM
Target sequence (P9WQA3 whole entry, looked up): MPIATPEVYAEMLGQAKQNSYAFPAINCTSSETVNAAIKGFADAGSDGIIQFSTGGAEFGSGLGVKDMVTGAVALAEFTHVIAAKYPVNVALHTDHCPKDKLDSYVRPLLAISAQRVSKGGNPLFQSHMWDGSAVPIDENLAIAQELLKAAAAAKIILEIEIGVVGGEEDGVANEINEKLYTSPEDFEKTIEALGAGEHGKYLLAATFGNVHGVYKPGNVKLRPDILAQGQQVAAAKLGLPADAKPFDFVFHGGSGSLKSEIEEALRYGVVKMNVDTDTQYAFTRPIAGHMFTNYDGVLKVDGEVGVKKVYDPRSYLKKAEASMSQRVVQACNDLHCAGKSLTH
GDH-TPI counter-1: GDH-TPI coupled enzyme inhibition counter-screen. GDH-TPI coupled enzyme counterscreen, NADH absorbance. inhibition, % at 4.8 µM. 360,000 compounds, 1.2% hits; in the data active = inhibition above about 30%
Mtb FBA confirm: confirmation of M. tuberculosis fructose-bisphosphate aldolase inhibitors. purified M. tuberculosis FBA, fluorescence read-out. shares compounds with FBA Mtb inh. 5,600 compounds, 78% hits. inhibition, % at 1 µM
GDH-TPI counter-2: inhibits GDH-TPI coupling enzymes, flagging Mtb FBA hits; shares compounds with FBA Mtb inh; GDH-TPI coupled enzyme counterscreen, fluorescence; inhibition, % at 1 µM; 5,600 compounds, 81% hits; AID 652141; in the data active = inhibition above about 10%
Large screens that a line does not name were inactive (follow-up assays come after a bar, where shown). An excerpt weighted towards active compounds, which were near 3% of everything screened. Rule as the data show it, unless noted: active = inhibition above about 27%; inactive = the rest.

Cc1ccc(NC(=O)c2ccccc2F)nc1	FBA Mtb inh 33.2 | Mtb FBA confirm 95.7 | GDH-TPI counter-2 78.1
Cc1cccn2c(=O)c3cc(C(=O)N4CCN(Cc5ccccc5)CC4)sc3nc12	FBA Mtb inh 57.3 | Mtb FBA confirm inactive | GDH-TPI counter-2 inactive
O=C(O)C1CC(=O)N(c2ccc(F)cc2)C1 (stereo unspecified)	none
CCOc1ccc(/C=N/NC(=S)NC2CC3CC2C2C=CCC32)cc1 (stereo unspecified)	none
CCN(CC)c1nc2c(C)cccn2c(=O)c1C=C1C(=O)NC(=O)NC1=O	none (no result: Mtb BioA inh)
CCCN1C[C@H](C)[C@H](OC)CN(C)C(=O)c2cc(NC(=O)C3CC3)ccc2OC[C@@H]1C	none (no result: FadD28 FP inh, Rv3671c inh, FBA Mtb inh, GDH-TPI counter-1)
O=C(O)c1ccc(/C=N/NC(=O)c2cc(-c3cccs3)nc3ccccc23)cc1	FBA Mtb inh 31 (no result: Mtb BioA inh) | Mtb FBA confirm active | GDH-TPI counter-2 active
Cc1ccc(-c2cc(C(=O)Nc3cccnc3)c3ccccc3n2)s1	FBA Mtb inh 42 | Mtb FBA confirm 59 | GDH-TPI counter-2 43
Cc1ccc(S(=O)(=O)N(C)C[C@H]2Oc3ccc(NC(=O)Nc4c(C)noc4C)cc3CC(=O)N([C@H](C)CO)C[C@@H]2C)cc1	none (no result: FadD28 FP inh, Rv3671c inh, FBA Mtb inh, GDH-TPI counter-1)
CCN(CC)CC(=O)Nc1c2c(nc3ccccc13)N(C)CC2	FBA Mtb inh 48.4 | GDH-TPI counter-2 active
Cc1ccc(-c2cc(C(=O)NCCCN3CCOCC3)c3ccccc3n2)cc1	FBA Mtb inh 49.8 | Mtb FBA confirm inactive | GDH-TPI counter-2 inactive
C=CCNc1cnn(-c2ccc(C)cc2)c(=O)c1Sc1ccc(C)cc1	FBA Mtb inh 41 | Mtb FBA confirm 56 | GDH-TPI counter-2 47
CCCOc1ccc(-c2nc(C#N)c(NCCCn3ccnc3)o2)cc1	FBA Mtb inh 105 | Mtb FBA confirm 105 | GDH-TPI counter-2 81
C[C@H]1CN([C@@H](C)CO)C(=O)CCCn2cc(nn2)CO[C@@H]1CN(C)CC1CCCCC1	none (no result: FadD28 FP inh, Rv3671c inh, FBA Mtb inh, GDH-TPI counter-1)
COc1ccc(NC(=O)Nc2ccc3c(c2)C(=O)N([C@H](C)CO)C[C@H](C)[C@H](CN(C)C)OCCCC[C@H](C)O3)cc1	none (no result: FadD28 FP inh, Rv3671c inh, FBA Mtb inh, GDH-TPI counter-1)
O=C(Cn1c(C(=O)O)cc2ccccc21)c1ccccc1	none
CCOC(=O)CC1(C)NC(=O)c2c(C)sc(C(=O)OCC)c2N1 (stereo unspecified)	FBA Mtb inh 54.9 (no result: Mtb BioA inh) | Mtb FBA confirm inactive | GDH-TPI counter-2 inactive
CCOC(=O)Cn1c(-c2ccccn2)nc2ccccc21	FBA Mtb inh 35 | Mtb FBA confirm 91 | GDH-TPI counter-2 79
CCCCNc1nc2c(S(=O)(=O)c3ccccc3)nnn2c2ccccc12	none
COC(=O)Cc1cc(=O)n2c(nc3ccccc32)[nH]1	FBA Mtb inh 65 | Mtb FBA confirm 35 | GDH-TPI counter-2 18
CC(=O)N1CCC2(CC1)CC(=O)c1cc(OCC(=O)NCc3ccc(C)cc3)ccc1O2	FBA Mtb inh 51.0 (no result: Mtb BioA inh) | Mtb FBA confirm inactive | GDH-TPI counter-2 inactive
COc1cccc(S(=O)(=O)Nc2ccc3c(c2)[C@H]2C[C@H](CC(=O)NCCc4ccccc4)O[C@@H](CO)[C@H]2O3)c1	none (no result: FadD28 FP inh, Rv3671c inh, FBA Mtb inh, GDH-TPI counter-1)
COCCNC(=O)CSc1nc(-c2ccccc2)c(-c2ccccc2)o1	none
COc1ccccc1-c1cc2ccccc2[nH]1	FBA Mtb inh 89.7 | Mtb FBA confirm 48.9 | GDH-TPI counter-2 26.6
COc1ccccc1NC(=O)CSc1nc2c(sc3ccccc32)c(=O)n1CCN(C)C	FBA Mtb inh 51 (no result: Mtb BioA inh) | Mtb FBA confirm 76 | GDH-TPI counter-2 60
O=C(Cn1c(=O)oc2ccccc21)Nc1ccc(S(=O)(=O)N2CCCCC2)cc1	none
C[C@@H]1CN([C@@H](C)CO)C(=O)c2cc(NC(=O)c3ccncc3)ccc2O[C@H]1CN(C)C(=O)Nc1ccc(F)cc1	none (no result: FadD28 FP inh, Rv3671c inh, FBA Mtb inh, GDH-TPI counter-1)
CO[C@H]1CN(C)C(=O)c2ccc(NS(C)(=O)=O)cc2OC[C@H](C)N(C(=O)C2CCCC2)C[C@@H]1C	none (no result: FadD28 FP inh, Rv3671c inh, FBA Mtb inh, GDH-TPI counter-1)
COc1ccc(/C=C/c2c(-c3ccc(OC)cc3)oc3cccnc23)cc1	FBA Mtb inh 41 | Mtb FBA confirm inactive | GDH-TPI counter-2 inactive
Cc1cccc(C(=O)Nc2ccc3c(c2)C(=O)NC3=O)c1	FBA Mtb inh 44.6 | Mtb FBA confirm inactive | GDH-TPI counter-2 inactive
C/C(=N\NC(=O)c1cc(-c2cccs2)nc2ccccc12)c1ccccn1	FBA Mtb inh 34 (no result: Mtb BioA inh) | Mtb FBA confirm 99 | GDH-TPI counter-2 92
CC(=O)Nc1ccc2nc(-c3ccccc3)cn2c1	FBA Mtb inh 38.2 (no result: Mtb BioA inh) | Mtb FBA confirm active | GDH-TPI counter-2 183.9
O=C(c1ccccn1)N1C[C@H]2[C@@H](c3ccccc31)[C@H](CO)N2C(=O)C1CCCCC1	none (no result: FadD28 FP inh, Rv3671c inh, FBA Mtb inh, GDH-TPI counter-1)
COc1ccccc1CNC(=O)C[C@H]1CC[C@H]2[C@@H](COC[C@H](O)CN2C(=O)Nc2ccccc2)O1	none (no result: FadD28 FP inh, Rv3671c inh, FBA Mtb inh, GDH-TPI counter-1)

Source: PubChem BioAssay (several laboratories)
